Results with a measured potency or affinity are listed apart. The source made the active and inactive calls.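 Rule for the calls: active = primary screen inhibitor hit that blocks the TRPC4 channel at some tested dose, yielding a dose curve; inactive = the rest.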
Molecular target: Short transient receptor potential channel 4 (Mus musculus) (UniProt Q9QUQ5)
Test: block of DAMGO-driven TRPC4 calcium entry – cell-based, HEK293 TRPC4/mu-opioid, Fluo-4 calcium, dose response (AID 434942)
Conditions: HEK293 TRPC4/mu-opioid cells, DAMGO-evoked Fluo-4 calcium ratio; series mostly up to 20 µM; ratio response (lower = inhibition): at the top concentration

Chain of Short transient receptor potential channel 4 (Mus musculus) (Q9QUQ5 whole entry, looked up): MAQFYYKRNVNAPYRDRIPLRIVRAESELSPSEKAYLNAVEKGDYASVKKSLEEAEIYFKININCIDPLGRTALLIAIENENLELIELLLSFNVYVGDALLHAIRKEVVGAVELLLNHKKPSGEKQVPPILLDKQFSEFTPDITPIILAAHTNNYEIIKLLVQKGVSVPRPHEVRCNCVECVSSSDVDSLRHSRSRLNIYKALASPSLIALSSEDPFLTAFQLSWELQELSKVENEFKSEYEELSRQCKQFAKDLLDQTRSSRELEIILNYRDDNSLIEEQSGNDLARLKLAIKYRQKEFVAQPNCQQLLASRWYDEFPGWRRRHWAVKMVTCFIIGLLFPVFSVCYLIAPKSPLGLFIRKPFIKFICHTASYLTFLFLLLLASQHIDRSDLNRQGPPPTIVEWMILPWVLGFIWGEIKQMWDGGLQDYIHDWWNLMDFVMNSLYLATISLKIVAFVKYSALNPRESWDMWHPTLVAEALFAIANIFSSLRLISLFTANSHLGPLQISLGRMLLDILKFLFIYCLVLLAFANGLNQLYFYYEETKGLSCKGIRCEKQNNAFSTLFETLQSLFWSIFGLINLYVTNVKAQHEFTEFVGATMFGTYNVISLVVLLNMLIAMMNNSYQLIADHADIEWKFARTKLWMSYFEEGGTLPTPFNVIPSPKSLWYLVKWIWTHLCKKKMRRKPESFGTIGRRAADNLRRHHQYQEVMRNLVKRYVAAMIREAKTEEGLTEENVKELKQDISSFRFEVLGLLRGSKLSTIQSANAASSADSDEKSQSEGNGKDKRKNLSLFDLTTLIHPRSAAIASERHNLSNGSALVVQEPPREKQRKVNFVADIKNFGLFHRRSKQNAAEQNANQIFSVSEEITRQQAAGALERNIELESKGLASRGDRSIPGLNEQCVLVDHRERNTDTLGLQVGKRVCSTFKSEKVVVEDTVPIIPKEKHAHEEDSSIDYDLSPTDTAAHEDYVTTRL

Ratio response (lower = inhibition), inactive:
CC1CCCCN1S(=O)(=O)c1ccc(C(=O)N(CCCN(C)C)c2nc3ccc(Br)cc3s2)cc1 (stereo not given) 4.51
CC(C)(C)C(=O)NC(=S)NNC(=O)c1ccc(-c2ccccc2)cc1 -32.6
CCCOc1ccc(C(=O)NNC(=S)NC(=O)c2ccccc2)cc1 -22.4
OCCN1CCN(Cc2cc(Br)cc(Br)c2O)CC1 28.9
c1ccc(Nc2nc(Nc3ccccc3)nc(N3CCNCC3)n2)cc1 3.96
O=c1c2cc(Br)ccc2nc(-c2cccc(C(F)(F)F)c2)n1O -20.2
COc1cc(OC)cc(C(=O)NC(=S)NNC(=O)[C@H]2C[C@@H]2c2ccccc2)c1 -26.4
c1ccc2c(c1)CCN(c1ncnc3c1[nH]c1ccccc13)C2 1.9
O=C(CCc1ccccc1)NNC(=S)NC(=O)c1ccc(Cl)cc1 -34.9
Cc1cccc(C(=O)NNC(=S)NC(=O)c2cccs2)c1 -38.3
CN(C)CCCN(C(=O)c1ccc(S(=O)(=O)N2CCCCCC2)cc1)c1nc2ccc(F)cc2s1 -7.13
CC[C@@H](C(=O)[C@@H](C)[C@@H](O)[C@H](C)CCc1ccc(C)c(O)c1C(=O)O)[C@H]1O[C@](CC)([C@H]2CC[C@](O)(CC)[C@H](C)O2)C[C@@H]1C -1.3
Cc1occc1C(=O)NNC(=S)NC(=O)COc1ccc(Cl)cc1Cl -9.93
COc1cc(OC)cc(C(=O)N[C@H](C(=O)OCC(=O)NC(C)c2ccccc2)C(C)C)c1 (stereo not given in full) -10.8
O=C(NC(=S)NNC(=O)[C@H]1C[C@@H]1c1ccccc1)c1cccc(F)c1 -32.8
CCOc1ccccc1OCC(=O)Nc1cc(S(=O)(=O)N2CCCCC2)ccc1N1CCN(CC)CC1 11.2
Cc1onc(-c2c(F)cccc2Cl)c1C(=O)N1CCN(c2ncc(Br)cn2)CC1 17.6
CCOC(=O)C1=NN(C(=O)c2ccc(C)cc2)C(O)(c2ccc(Cl)cc2)C1 (stereo not given) -5.66
COc1ccc(/C=C/CN2CCCC(C(=O)c3ccc(OC)c(F)c3)C2)cc1 (stereo not given) 28.8
NCCSc1c(-c2ccc(Cl)cc2)[nH]c2ccccc12 -23.5
COc1ccc(C(CNC(=O)c2cccc(NS(=O)(=O)c3ccc(C)c(F)c3)c2)N(C)C)cc1 (stereo not given) -2.73
CCCOc1ccc(C(=O)NNC(=S)NC(=O)c2cccs2)cc1 -17.9
CCOC(=O)C1CCCN(C(c2ccccn2)c2c(C)[nH]c3ccccc23)C1 (stereo not given) 84.8
Cc1ccc(NS(=O)(=O)c2ccc(C(=O)N3CC(C)CC(C)C3)cc2)cc1 (stereo not given) 35.5
COC(=O)C1=NN(C(=O)c2cccc(Br)c2)C(O)(c2ccc(Cl)cc2)C1 (stereo not given) -10.7
Cc1cc(C)c(CN2CCN(Cc3ccc(C)o3)C(CCO)C2)c(-n2cccn2)c1 (stereo not given) -0.24
CCOc1ccc2ncc(C(=O)c3ccc(OC)cc3)c(N3CCN(CC)CC3)c2c1 -5.12
CC(C)(C)c1cc(CCC(=O)NNC(=S)NC(=O)c2ccccc2)cc(C(C)(C)C)c1O -49.4
COc1ccccc1C(=O)NNC(=S)NC(=O)c1sc2ccccc2c1Cl 14.9
O=C1CC(O)(C(F)(F)F)Oc2c1ccc1ccccc21 (stereo not given) -10.1
CCCc1ccc(OCC(=O)NNC(=S)NC(=O)c2ccco2)cc1 -18.9
Cc1ccccc1OCC(=O)NNC(=S)NC(=O)c1ccco1 -19.9
CCCOc1ccc(C(=O)NC(=S)NNC(=O)c2c(-c3ccccc3)noc2C)cc1 -18.1
Cc1cc(OCCCn2ccnc2)cc(C)c1Cl 2.65
CCN1CCN(c2c(S(=O)(=O)c3ccc(C)c(C)c3)cnc3ccc(F)cc23)CC1 -7.24
Cc1cccc(C(=O)NC(=S)NNC(=O)c2cccs2)c1 -25.5
Cc1ccc(C)c(-n2cc(CNCCc3cnccn3)c(-c3ccccc3)n2)c1 -4.69
Cc1ccc2c(C)c(C(=O)N(Cc3cccs3)C3CCS(=O)(=O)C3)oc2c1 (stereo not given) 0.39
CC(C)(C)c1ccc(C(=O)NC(=S)NNC(=O)c2cccs2)cc1 -26
CCCCN(CC)CCCNC(=O)Cn1nc(Cc2ccncc2)c2ccccc2c1=O 20.1
